Source: PubChem BioAssay AID1159580 (chemical genetic matrix, 2015)
Several values for one entry are separate records, joined by “and”; a condition that tells them apart may be missing. Identical values can stand only once. About 2,000 (36%) of roughly 5,500 compounds were called active. Roughly 18% stayed inconclusive and do not appear here. No stated cut-off is given here; in the data, active means normalized growth mostly below about 0.91 (no sharp cut-off); inconclusive means no clear call, values can overlap the other calls; inactive means mostly above about 0.92. Some of the results follow.

Test: chemical genetic growth profiling, strain panel (AID 1159580);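 further: tested at 20 µM; growth read once vehicle control cultures reached saturation at 30 °C; 1 = growth at the plate median or of vehicle wells; lower values mean less growth of the strain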
Details: S. cerevisiae deletion strains, growth OD

Measured: normalized growth

COc1cc(Cc2cnc(N)nc2N)cc(OC)c1OC
inactive: locus YAL013W, strain DEP1, active compounds read low 1 and 1.03 | locus YAL021C, strain ccr4, active compounds read low 1.02 | locus YAL026C, strain drs2, active compounds read low 1.01 | locus YAL030W, strain snc1, active compounds read low 1.01 | locus YAL040C, strain CLN3, active compounds read low 0.987 | locus YBL061C, strain skt5, active compounds read low 1.01 | locus YBR009C, strain hhf1, active compounds read low 1.01 | locus YBR021W, strain FUR4, active compounds read low 0.977 | locus YBR023C, strain chs3, active compounds read low 1.01 | locus YBR171W, strain sec66, active compounds read low 1.02 | locus YBR229C, strain ROT2, active compounds read low 0.998 | locus YBR231C, strain swc5, active compounds read low 1.01 | locus YBR279W, strain paf1, active compounds read low 1.02 | locus YCL011C, strain gbp2, active compounds read low 1.02 | locus YCL016C, strain dcc1, active compounds read low 1.02 | locus YCL029C, strain bik1, active compounds read low 0.982 | locus YCL061C, strain MRC1 (second series), active compounds read low 0.992 | locus YCL069W, strain vba3, active compounds read low 1.02 | locus YCR088W, strain abp1, active compounds read low 1.02 | locus YDL005C, strain med2, active compounds read low 1.02 | locus YDL035C, strain GPR1, active compounds read low 1.03 | locus YDL040C, strain nat1, active compounds read low 1.01 | locus YDL074C, strain BRE1, active compounds read low 0.993 | locus YDL101C, strain DUN1, active compounds read low 0.99 | locus YDL134C, strain PPH21, active compounds read low 0.986 | locus YDL185W, strain tfp1, active compounds read low 0.987 | locus YDL192W, strain arf1, active compounds read low 0.99 | locus YDR001C, strain nth1, active compounds read low 1.01 | locus YDR069C, strain doa4, active compounds read low 1.03 | locus YDR101C, strain arx1, active compounds read low 0.986 | locus YDR137W, strain rgp1, active compounds read low 1.02 | locus YDR150W, strain NUM1, active compounds read low 1 | locus YDR159W, strain sac3, active compounds read low 0.977 | locus YDR162C, strain NBP2, active compounds read low 1 | locus YDR195W, strain ref2 1 | locus YDR297W, strain sur2, active compounds read low 1.01 | locus YDR318W, strain mcm21, active compounds read low 0.99 | locus YDR334W, strain swr1, active compounds read low 1.02 | locus YDR335W, strain msn5, active compounds read low 1.02 | locus YDR363W, strain ESC2, active compounds read low 0.991 | locus YDR388W, active compounds read low 0.987 | locus YDR392W, strain spt3, active compounds read low 0.984 | locus YDR502C, strain sam2, active compounds read low 0.998 | locus YEL003W, strain gim4, active compounds read low 1.02 | locus YEL037C, strain rad23, active compounds read low 1.01 | locus YEL061C, strain CIN8 (second series), active compounds read low 1.01 | locus YEL061C, strain CIN8, active compounds read low 0.997 | locus YER002W, strain NOP16, active compounds read low 0.968 | locus YER015W, strain faa2, active compounds read low 1.02 | locus YER016W, strain bim1, active compounds read low 1.01 | locus YER110C, active compounds read low 0.988 | locus YER111C, strain swi4, active compounds read low 1.03 | locus YER155C, strain BEM2 (second series), active compounds read low 0.991 | locus YER155C, strain BEM2, active compounds read low 0.989 | locus YER167W, strain BCK2, active compounds read low 1.01 | locus YFR010W, strain ubp6, active compounds read low 1.01 | locus YGL078C, strain dbp3, active compounds read low 0.992 | locus YGL086W, strain mad1, active compounds read low 1.01 | locus YGL167C, strain pmr1, active compounds read low 1.02 | locus YGL173C, strain kem1, active compounds read low 1.02 | locus YGL227W, strain vid30, active compounds read low 1.01 | locus YGL240W, strain doc1, active compounds read low 1.01 | locus YGL248W, strain PDE1, active compounds read low 1 | locus YGL253W, strain hxk2, active compounds read low 1.01 | locus YGR078C, strain PAC10, active compounds read low 1.01 | locus YGR135W, strain pre9, active compounds read low 0.985 | locus YGR229C, strain SMI1, active compounds read low 1.04 | locus YGR252W, strain gcn5, active compounds read low 1.07 | locus YHR013C, strain ard1, active compounds read low 1.01 | locus YHR027C, strain rpn1, active compounds read low 1.01 | locus YHR030C, strain SLT2, active compounds read low 0.999 and 0.966 | locus YHR079C, strain IRE1 (second series), active compounds read low 0.988 | locus YHR079C, strain IRE1, active compounds read low 0.979 | locus YHR094C, strain hxt1, active compounds read low 0.993 | locus YHR129C, strain ARP1, active compounds read low 0.991 | locus YHR142W, strain chs7, active compounds read low 1.03 | locus YHR200W, strain rpn10, active compounds read low 0.989 | locus YIL066C, strain RNR3, active compounds read low 1 | locus YIL073C, strain SPO22, active compounds read low 0.995 | locus YIL125W, strain kgd1, active compounds read low 1 | locus YIR030C, strain dcg1, active compounds read low 0.991 | locus YJL092W, strain hpr5, active compounds read low 1 | locus YJL095W, strain BCK1 (second series), active compounds read low 1.01 | locus YJL095W, strain BCK1, active compounds read low 0.988 and 0.98 | locus YJL115W, strain asf1, active compounds read low 1.02 | locus YJL129C, strain trk1, active compounds read low 1.01 | locus YJL134W, strain LCB3, active compounds read low 0.999 | locus YJL154C, strain vps35, active compounds read low 1.03 | locus YJL164C, strain tpk1, active compounds read low 1.01 | locus YJL166W, strain qcr8, active compounds read low 0.993 | locus YJL168C, strain set2, active compounds read low 0.993 | locus YJL187C, strain SWE1 (second series), active compounds read low 0.993 | locus YJL187C, strain SWE1, active compounds read low 1.02 | locus YJR043C, strain POL32, active compounds read low 1 | locus YJR066W, strain TOR1, active compounds read low 0.929
